# Screening data as filed in PubChem BioAssay.
# LMP1 NFkB inh: EBV LMP1-driven NF-kappaB luciferase reporter inhibitors, primary screen, cell-based, luminescence, single point; actives 0.69% (n = 350,000); inhibition, % at 12.5 µM; LMP1-induced NF-kappaB luciferase reporter cells; in the data active = inhibition above about 41%;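 also: 0% = neutral control wells and 100% = reference inhibitor control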
# SRC1 inh: SRC1 coactivator transcriptional activity inhibitors, primary screen, cell-based, luminescence; AID 588354, 2011; HEK293 GAL4-SRC1 luciferase reporter; actives 0.12% (n = 360,000); inhibition, % at 3.6 µM;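 active = inhibition above the campaign mean plus 3 SD, with each screening campaign given its own cutoff, cut at about 60% in these data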;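 also: 0% = DMSO treated cells and 100% = gossypol at 36 µM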
# SRC3 inh: SRC3 coactivator transcriptional activity inhibitors, primary screen, cell-based, luminescence; HEK293 GAL4-SRC3 luciferase reporter; inhibition, % at 3.6 µM; actives 0.17% (n = 360,000); AID 588352, 2011;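 active = inhibition above a per-campaign cutoff, the mean of all compounds plus 3 SD, cut at about 60% in these data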;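 also: 0% = DMSO-treated cells and 100% = gossypol-treated cells at 36 µM; higher means less SRC3-driven luciferase light from the GAL4 reporter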
# NCOA2 inhibitor: inhibition of GAL4-SRC2 driven luciferase reporter, primary screen, SRC2 inhibitor project, cell-based, luminescence; Nuclear receptor coactivator 2 (Homo sapiens), Q15596; inhibition, % at 9 µM; HEK293 GAL4-SRC2 luciferase reporter; AID 651957, 2012; actives 0.17% (n = 370,000);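 active = inhibition above the mean inhibition of all tested compounds plus 3 SD, set per campaign, cut at about 52% in these data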;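 also: 0% = DMSO treated cells and 100% = cells given Gossypol at 36 µM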
# LRH-1 inv ag: LRH-1 (NR5A2) inverse agonists, primary screen, cell-based, luminescence, HEK293T, StAR-luciferase reporter; Nuclear receptor subfamily 5 group A member 2 (Homo sapiens), O00482; LRH-1 transfected, 24 h; inhibition, % at 3.6 µM; actives 0.13% (n = 360,000);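 active = inhibition above the mean inhibition of all tested compounds plus 3 SD, cut at about 73% in these data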;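 also: 0% = DMSO wells and 100% = reporter-only cells lacking LRH-1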
# Target sequence (O00482 whole entry, looked up): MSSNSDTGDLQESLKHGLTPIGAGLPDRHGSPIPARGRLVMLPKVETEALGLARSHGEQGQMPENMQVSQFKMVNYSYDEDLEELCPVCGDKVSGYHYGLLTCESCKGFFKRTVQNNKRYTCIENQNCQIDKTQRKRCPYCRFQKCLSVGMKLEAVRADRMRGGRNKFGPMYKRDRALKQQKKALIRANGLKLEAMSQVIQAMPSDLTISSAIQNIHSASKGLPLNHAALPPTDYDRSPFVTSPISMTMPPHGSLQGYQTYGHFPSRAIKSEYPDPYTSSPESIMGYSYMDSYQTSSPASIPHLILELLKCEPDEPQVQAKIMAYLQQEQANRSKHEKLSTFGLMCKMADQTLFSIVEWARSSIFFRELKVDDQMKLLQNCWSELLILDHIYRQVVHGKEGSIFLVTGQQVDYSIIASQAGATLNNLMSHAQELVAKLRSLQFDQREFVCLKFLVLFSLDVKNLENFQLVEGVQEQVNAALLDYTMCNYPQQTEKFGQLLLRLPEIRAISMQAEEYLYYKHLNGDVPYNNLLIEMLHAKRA
# * hit, by the source's call; . = no result shown. Compounds with a hit are over-represented: about 0.78% of the library has one in this group of screens.
SMILES,LMP1 NFkB inh,SRC1 inh,SRC3 inh,NCOA2 inhibitor,LRH-1 inv ag
Cc1ccc(CCNC(=O)CCn2ccc3cc(S(=O)(=O)N4CCCC4)ccc32)cc1,-1.2,4.4,-11.7,17.7,21.7
O=C1/C(=C\c2ccccc2)CN(C(=O)CCN2CCCCC2)C/C1=C/c1ccccc1,-32.0,-8.1,1.7,40.4,74.1*
S=c1[nH]nc(-c2cc(-c3ccccc3)n[nH]2)n1N=Cc1cccc(OCc2ccccc2)c1,.,.,.,-31.2,.
O=C(N/N=C/c1c(O)ccc2ccccc12)Nc1ccccc1,.,.,.,-10.1,.
COc1ccc(N(CC(=O)Nc2ccccc2C(=O)N2CCCC2)S(=O)(=O)c2ccccc2)cc1,63.1*,-3.0,-11.2,-16.2,1.4
Nc1ccc(Oc2cccc(Oc3ccc(N)cc3)c2)cc1,37.4,43.6,44.3,85.7*,66.6
CSc1ccccc1C(=O)Nc1nc2ccccc2[nH]1,-15.7,-73.7,-87.4,-63.4,-96.8
C=CCN=C1NC(c2cccc(Cl)c2)C(C(=O)OC)=C(C)N1Cc1cccc(C(F)(F)F)c1 (configuration not stated),.,.,.,3.8,.
c1nc2nc3c(c(N4CCCC4)n2n1)CCCC3,.,.,.,-4.4,.
CC(Sc1nc(-c2ccc(F)cc2)cs1)C(=O)N1c2ccccc2CC1C (configuration not stated),59.1*,11.9,11.7,-12.1,-4.2
O=C(Nc1ccccn1)c1cc2ccccc2o1,46.3*,-15.0,-41.8,31.7,-34.3
CC(CCN1CCC(C(O)(c2ccccc2)c2ccccc2)CC1)Oc1cccc(F)c1 (configuration not stated),.,.,.,12.4,.
O=C(NCCc1ccccc1)c1ccc2nccnc2c1,50.2*,-65.8,-57.8,2.0,-115.5
COc1ccc(CN2C/C(=C/c3ccccc3)N3C(=O)C[C@@H](c4ccc5ccccc5c4)N=C23)c(OC)c1,.,.,.,17.0,.
Cc1nn(-c2ccccc2Cl)c(Cl)c1/C=N/Nc1nc2ccccc2s1,56.0*,66.8*,78.7*,81.4*,41.5
COc1ccc2c(c1)sc1nc(-c3ccccc3)cn12,79.6*,5.0,12.5,61.2*,-0.6
Cc1ccc(/C=C/c2nc3ccccc3c(=O)[nH]2)cc1,45.0*,-86.8,-115.5,-46.3,-158.6
O=C(C1CCCN1S(=O)(=O)c1ccc(F)cc1)N1CCc2ccccc2C1 (configuration not stated),.,.,.,8.1,.
C=CCn1c(SCc2csc(C)n2)nc2sc3c(c2c1=O)CCCC3,44.1*,-48.9,-66.4,12.0,3.8
CC(=O)c1ccc(-c2nc3c4ccccc4ccn3c2C(C)=O)o1,77.3*,-4.0,1.6,-0.2,0.2
CC[C@@]1(c2ccc(C)cc2)C(=O)N(C(=O)OC)N1C(=O)OC,.,.,.,1.1,.
O=c1[nH]c(=O)n([C@H]2C[C@H](O)[C@@H](CO)O2)cc1F,50.0*,65.8*,66.6*,15.9,11.2
CC(=O)NC(c1ccc(N(C)C)cc1)c1cc(Cl)c2cccnc2c1O (configuration not stated),11.1,22.1,28.1,17.9,18.4
COc1ccccc1NC(=O)OCCCN1CCC2(CCC(C)CC2)C1=O (configuration not stated),.,.,.,20.1,.
Cc1ccnc(N/C=C(/NC(=O)c2ccccc2)C(=O)N/N=C\c2ccc(F)cc2)n1,58.4*,16.3,20.8,-13.7,16.6
SMILES,LMP1 NFkB inh,SRC1 inh,SRC3 inh,NCOA2 inhibitor,LRH-1 inv ag
O=C(N/C(=C/c1ccc(Br)cc1)C(=O)N1CCOCC1)c1ccc(Br)o1,60.6*,-0.9,3.9,0.6,5.3
COc1ccc(C(=O)CC(=O)C(=O)Nc2ccc(C)cc2Cl)cc1,6.5,4.1,-2.6,-26.8,18.8
Cc1ccccc1Oc1cc(-n2ncc(Cl)c(Cl)c2=O)ncn1,93.0*,-284.2,10.7,-13.5,-7.9
CCc1ccc(/C=C2\SC(=S)N(CCCC(=O)Nc3ccccc3C(=O)O)C2=O)cc1,-4.0,-0.5,0.8,21.8,7.5
CCOc1ccc(/C=C2\SC(=S)N(CCCC(=O)NCCCN3CCOCC3)C2=O)cc1,54.7*,33.3,32.8,83.5*,31.4
COc1ccc(-c2cc3nc(-c4ccccc4)cc(N4CCCC(O)C4)n3n2)cc1 (configuration not stated),61.5*,1.1,20.9,15.5,2.3
CC(=NNc1nc2ccccc2o1)c1ncccn1,58.3*,-158.0,-70.0,-14.4,39.2
CCCCOCCCNC(=O)C[C@@H]1C(=O)N(Cc2ccc(OC)cc2)C2=CCN(C(=O)OC(C)(C)C)C[C@]21C(=O)OCC,.,.,.,21.7,.
O=C(O)c1cccc(COc2ccc3c(c2)CCC3)c1,84.6*,-176.3,-89.2,-36.3,-182.9
CCc1c(C)nc2ccc(Br)cc2c1SCCC#N,25.9,64.6*,64.3*,51.1,-4.2
O=[N+]([O-])c1c(NCCCO)cc(Sc2ccc(Cl)cc2)c2nonc12,47.6*,-10.9,19.1,-8.1,12.8
O=C(O)c1ccc(C#Cc2cccc(F)c2)cn1,.,.,.,4.9,.
CCOC(=O)C(CNc1ccc(O)cc1)NC(=O)c1ccccc1 (configuration not stated),.,.,.,-34.2,.
COc1ccccc1/C=C/C(=O)c1ccc(Cl)cc1,68.1*,-9.1,-13.4,-8.0,-17.1
CC1CCN(c2ccc(C(=O)O)cc2NS(=O)(=O)c2ccc(Cl)s2)CC1,.,.,.,6.3,.
COc1ccc(S(=O)(=O)Nc2ccc(O)c(Sc3ncn[nH]3)c2)cc1,-12.1,10.8,23.1,-0.5,2.3
COc1ccc(C(=O)CC(=O)c2ccc(C(C)(C)C)cc2)cc1,4.3,-7.8,-13.4,-13.2,-18.4
COC(=O)[C@]12C[C@H](CC(=O)NCc3cccc(C(F)(F)F)c3)C(=O)N(Cc3ccco3)C1=C[C@H](C(C)(C)C)O[C@@H]2C,.,.,.,1.2,.
O=C(CCS(=O)(=O)c1ccccc1)Nc1nccs1,83.8*,-19.2,-6.9,4.0,-6.7
Cc1cc(C(=O)Cn2nnc3ccccc3c2=O)c(C)n1Cc1cccs1,-30.6,-100.0,-75.1,-24.8,-170.7
CCCNC1=C(N(C(C)=O)c2cccc(F)c2)C(=O)c2ccccc2C1=O,10.0,27.6,40.2,57.8*,78.8*
CCCc1ccc(-c2ccc(/C=C/C(=O)O)cc2)nc1,74.5*,71.0*,64.9*,88.3*,78.4*
Cc1sc2ncnc(N/N=C/c3ccccc3O)c2c1C,42.8*,-9.1,19.4,19.2,-12.6
CC(=O)O[C@H](CC(=O)O)C[N+](C)(C)C,59.2*,1.7,-7.7,-9.0,-16.1
C[C@H]1COc2cccc(N3CCSCC3)c2S(=O)(=O)N1C,.,.,.,-0.2,.
C[C@@H]1COc2cc(Br)ccc2S(=O)(=O)N1Cc1cn(Cc2ccc(F)cc2)nn1,.,.,.,12.8,.
C=CCn1c(SCc2csc(C)n2)nc2sc3c(c2c1=O)CCCCC3,-2.2,-10.2,3.7,-19.9,-3.1
O=C(COC(=O)c1ccc(S(=O)(=O)NCc2ccco2)cc1)Nc1ccc(Cl)cn1,59.0*,-4.2,11.5,13.8,3.9
Cc1ccc(C(=O)Nc2cccc(C(=O)N/N=C/c3ccccc3F)c2)cc1,58.7*,-96.9,-72.2,-15.4,-103.5
